# Screens from PubChem.
# A selection: hits, their analogues and other compounds. The true share with any hit is near 5.4%.
# PP5 primary: PP5 (human) phosphatase inhibition; purified PP5c, OMFP substrate fluorescence; inhibition, % at 6.7 µM; 320,000 tested, 0.18% active;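 active means inhibition above the campaign's mean inhibition across all tested compounds plus 3 SD, cut at about 9.5% in these data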;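 further: 0% = DMSO only and 100% = 100 µM cantharidin control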
# PP1 inh: PP1-alpha (human) inhibition in PP5 counter-screen; 320,000 tested, 0.9% active; purified PP1alpha, OMFP fluorescence; inhibition, % at 6.7 µM;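 active means inhibition above the mean inhibition of all tested compounds plus 3 SD, computed separately for each screening campaign, cut at about 15% in these data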
# Target sequence (P62136 whole entry, looked up): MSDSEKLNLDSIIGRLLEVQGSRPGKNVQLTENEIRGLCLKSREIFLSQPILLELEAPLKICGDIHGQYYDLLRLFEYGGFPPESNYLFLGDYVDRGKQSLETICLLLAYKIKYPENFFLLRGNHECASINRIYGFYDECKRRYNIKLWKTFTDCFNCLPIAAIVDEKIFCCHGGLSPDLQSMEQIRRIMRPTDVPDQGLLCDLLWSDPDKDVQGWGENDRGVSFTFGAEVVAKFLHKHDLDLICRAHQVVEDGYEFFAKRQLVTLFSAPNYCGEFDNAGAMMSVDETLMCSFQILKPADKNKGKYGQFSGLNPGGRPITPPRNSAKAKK
# Calb FLC: affects C. albicans growth with fluconazole; C. albicans CaCi-2 (fluconazole-resistant clinical isolate) + fluconazole, Alamar Blue growth, 48 h; growth inhibition, % (concentration not given with the values); 300,000 tested, 0.57% active;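 active means growth inhibition above about 58% in most replicates, limit read from the data, passing the limit was not always enough; inconclusive means exactly half the replicates above a set limit; inactive means most replicates below a set limit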;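 further: all wells also contain fluconazole at 8 µg/ml as a sub-toxic cotreatment; 0% = median of DMSO wells and 100% = median of geldanamycin control wells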
# CSC inhib: blocks cancer stem cells; inhibition, % at 7.5 µM; cancer stem cell-like cells viability, luminescence; 300,000 tested, 1.1% active; in the data active means inhibition above about 75%; inconclusive means no clear call, values can overlap the other calls; tested in HMLE shEcad cells
# ALR H2O2 inh: inhibitors of human sulfhydryl oxidase ALR. P55789. purified ALR, DTT oxidation, H2O2 HRP-luminol luminescence. inhibition, % (no concentration beside the values). 290,000 tested, 3.8% active. AID 485317;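 active means mean replicate inhibition above about 79%, with every replicate also reaching it, limit read from the data; inconclusive means only one of the two criteria met; inactive means mean below limit and not every replicate reaching it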
# Target sequence (P55789 whole entry, looked up): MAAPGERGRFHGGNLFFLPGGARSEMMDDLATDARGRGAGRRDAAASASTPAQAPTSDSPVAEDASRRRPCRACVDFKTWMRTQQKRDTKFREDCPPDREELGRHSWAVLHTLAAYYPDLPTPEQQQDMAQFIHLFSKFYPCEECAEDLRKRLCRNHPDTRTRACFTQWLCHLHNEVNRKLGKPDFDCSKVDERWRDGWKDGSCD
# Active calls of the source: *; u = inconclusive; x = no result shown.
SMILES,PP5 primary,PP1 inh,Calb FLC,CSC inhib,ALR H2O2 inh
COc1cccc(/C=N/N2CCN(c3ccc(Cl)cc3)CC2)c1OC,6,-2,3,-11,9
COc1cc(-c2n[nH]c(=S)n2-c2cccc(C(F)(F)F)c2)cc(OC)c1OC,2,-1,13,0,x
c1ccc(CCc2ccncc2)cc1,2,-4,8,-7,-15
COc1cc(OC)nc(-n2ncc(Br)c(Br)c2=O)n1,-1,-2,x,107*,92*
COc1ccc(CCCC(=O)N/N=C/c2cccc(OC)c2O)cc1C,0,17*,1,113*,x
O=C(O)/C=C/c1ccc(O)c(O)c1,-3,-2,-10,-4,98*
N#Cc1nc(-c2cccs2)oc1NCc1ccco1,1,1,-2,5,18
CCOc1ccc(/C=N/Nc2nc(N3CCCC3)nc(N3CCCC3)n2)cc1OC,-1,6,-5,0,-26
O=C(COC(=O)c1cccnc1)c1ccc(Cl)cc1,0,2,-4,x,-13
N#Cc1cc([N+](=O)[O-])ccc1N1CCN(c2ccccc2O)CC1,2,-4,0,8,98*
O=C(O)C1C2C=CC(O2)C1C(=O)Nc1ccccc1C(F)(F)F (stereo not given),1,-3,-3,6,-19
COc1ccc(-c2nc(SC(CC(=O)NCCN3CCOCC3)c3cccs3)n[nH]2)cc1 (stereo not given),3,-2,12,-6,97*
NC(=O)CSC1=N/C(=C\c2ccco2)C(=O)N1c1ccc(OC(F)F)cc1,-1,-1,18,-2,-16
O=C(Nc1cc(S(=O)(=O)N2CCCCC2)ccc1O)c1ccccc1NS(=O)(=O)c1ccc(F)c(F)c1,-6,16*,24,10,96*
COc1ccc(N2CCN(C(=O)c3ccc(CS(=O)c4cccc(C)c4)o3)CC2)cc1 (stereo not given),1,-3,21,-5,99*
CC(=O)Nc1ccc(Nc2ccccc2)cc1,-1,-3,-4,-23,99*
Cc1nn(-c2ccccc2)c(N2CCCCC2)c1/C=N/O,4,-2,-9,164*,-1
COC(=O)CC1C(=O)NCCN1C(=S)NC(=O)C(c1ccccc1)c1ccccc1 (stereo not given),-1,-3,1,-1,-2
CS(=O)(=O)Nc1ccc(-c2n[nH]c(=S)n2-c2ccccc2)cc1,1,-2,0,-3,97*
COc1ccc(/C=N/NC(=O)c2c(-c3ccccc3)noc2C)cc1[N+](=O)[O-],1,-1,-3,-1,-2
Cc1noc(C)c1CSCC(=O)Nc1nc2ccc(S(C)(=O)=O)cc2s1,-1,-6,0,2,97*
CC(=O)NC1N=C(C)N(c2ccccc2)C1=O (stereo not given),2,-3,-1,-8,x
O=C(NCCCN1CCOCC1)c1ccc(CSc2ccc(Cl)cc2)cc1,2,5,22,76*,71
O=c1cc(O)nc(-c2ccc(Cl)cc2)s1,2,-1,-9,-14,93*
CC1CC(Nc2ccccc2)c2ccccc2N1C(=O)c1ccncc1 (stereo not given),2,-4,-6,-14,-16
SMILES,PP5 primary,PP1 inh,Calb FLC,CSC inhib,ALR H2O2 inh
O=C(Nc1cccc(-c2csc(Nc3ccc(Cl)cc3)n2)c1)c1cccc(C(F)(F)F)c1,-1,-1,-6,-18,-9
S=c1[nH]nc(C2CCCCC2)n1/N=C/c1cccs1,1,-2,-4,4,96*
COc1ccc2[nH]c3nc(SCC(=O)Nc4ccc5c(c4)OCO5)nnc3c2c1,1,2,-6,x,46
Nc1cc(Cl)ccc1C(=O)OCC(=O)NC1CCCCCCC1,0,-1,x,11,0
Cc1oc(-c2ccccc2Cl)nc1CS(=O)CC(=O)N1CCN(c2ccccc2)CC1 (stereo not given),1,-1,0,-8,99*
Cc1ccc(NC2CCCN(C(=O)CSc3ccccn3)C2)cc1C (stereo not given),x,x,-1,4,99*
O=C(O)c1ccc(CN2C(=O)CSC2=S)cc1,2,-5,98*,23,-16
CCN(CC(=O)Nc1c(F)cccc1F)C(=O)c1ccc(COc2ccccc2)cc1,-1,-5,-3,-5,-2
CCNC(=S)N(CCc1c(C)[nH]c2ccc(Cl)cc12)Cc1cccnc1,1,2,x,5,55
Oc1c(C(c2cccs2)N2CCC3(CC2)OCCO3)sc2ncnn12 (stereo not given),2,0,12,2,-6
Cc1cccc(NC(=O)c2ccc(COc3ccc(Cl)cc3Cl)o2)n1,5,5,-11,104*,-3
C#CCOCCOCCOCCNc1nc(N2CCOCC2)nc(N2CCN(C(=O)CCCCCCCCCCNC(=O)[C@H]([C@@H](C)CC)n3cc(CCCCN=C(N)N)nn3)CC2)n1,-2,15*,x,22,-2
CN(C(=O)CSc1nc2ccccc2s1)c1c(N)n(Cc2ccccc2)c(=O)[nH]c1=O,-2,-1,24,1,99*
Cc1ccc(S(=O)(=O)N2CCN(C(=O)Cn3c(=O)oc4ccccc43)CC2)cc1,x,x,x,-17,-8
N#C/C(=C\c1ccc(N2CCOCC2)cc1)c1ccccc1,5,6,87*,17,65
O=C(CCCC(=O)c1ccccc1)Nc1ccc(O)cc1,1,11,-7,17,88*
CCCN(C(=O)/C=C/c1ccco1)c1c(N)n(Cc2ccccc2)c(=O)[nH]c1=O,0,1,-3,-15,-20
COc1ccc(OCC(=O)NCc2cccnc2)cc1,0,-3,2,10,-6
NS(=O)(=O)c1ccc(NC(=S)NC2CCCCCC2)cc1,3,-1,-10,-3,96*
Cc1ccc2nc(NC(=O)C3CCCN(S(=O)(=O)c4cnc[nH]4)C3)sc2c1 (stereo not given),1,0,3,-8,43
COc1ccccc1NC(=O)COc1cccnc1[N+](=O)[O-],x,x,x,-12,x
O=C(COC(=O)C1CCC(=O)N1)Nc1cc(Cl)ccc1Cl (stereo not given),0,1,-1,-13,-5
CCc1c(C(=O)NNC(=S)Nc2ccc(S(=O)(=O)Nc3ncccn3)cc2)csc1C,-3,0,-4,5,98*
CCCn1c(N)c(C(=O)CSc2nc3ccccc3s2)c(=O)[nH]c1=O,-3,-4,6,42,97*
Cc1ccc(C(=O)NC(=C(Cl)Cl)S(=O)(=O)c2ccccc2)cc1,1,0,19,98*,67
SMILES,PP5 primary,PP1 inh,Calb FLC,CSC inhib,ALR H2O2 inh
Cc1ccc(NC(=O)c2cc(-c3cccc(O)c3)on2)cc1C,4,0,-2,80*,-9
Cc1sc2nc(CSc3cccc(C(F)(F)F)c3)[nH]c(=O)c2c1C,-1,7,-8,-8,0
CCOC(=O)N1CCC(NC(=O)c2cc(C(=O)Nc3cccc(C(F)(F)F)c3)ccc2CO)CC1,2,-3,2,3,-7
CCCCc1c(O)nc(SCC(=O)c2ccccc2)[nH]c1=O,0,-1,2,3,99*
CSC1=C(C#N)C(=O)NC(c2ccccc2O)S1 (stereo not given),3,-3,15,-3,98*
Cc1ncoc1C(=O)Nc1ncc([N+](=O)[O-])s1,-1,-6,38,19,x
c1ccc2c(c1)CC/C2=N/Nc1nc2ccccc2[nH]1,2,6,1,x,99*
Cc1ccc(CCNC(=O)CCS(=O)(=O)c2ccc3nc(C)sc3c2)cc1,0,-4,3,-24,48
COc1cc(C(=O)Oc2ccc(Br)cc2C(=S)N2CCOCC2)cc(OC)c1OC,3,0,6,-4,-2
CCN(CC)c1ccc(NC(=O)c2ccc3c(c2)OCO3)cc1,0,0,-7,43,99*
